# Measurements from the supplement of paper PMC10338343.
# ± gives the standard deviation.
# Tested on: MILI (PIWIL2) piRISC loaded with L1MC piRNA (26 nt)
# Experiment: pre-steady-state target cleavage rate (min^-1); guide: L1MC piRNA 5'p-UAACUAAAUACUAUGCAAGCUGUAGG; MIWI and MILI are mouse PIWI proteins and EfPiwi is from a freshwater sponge; tags in brackets are library labels; higher = faster piRNA-guided slicing of the target
# Conditions: auxiliary factor: 500 nM mouse GTSF1
# How it was run: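 With or without 500 nM GTSF1 partner protein, 1 nM active affinity-purified piRISC carrying one synthetic guide was mixed with 0.1 nM transcribed, DNA-blocked target RNA library in HEPES–potassium acetate buffer at 33 °C for 0–8 or 0–960 min. Uncleaved targets were sequenced and normalised to depth and to weakly complementary targets, three trials were pooled, and k3 was capped at 0.0001 min^-1. The pre-steady-state cleavage rate came from a burst-and-steady-state fit.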
row,Sequence,pre-steady-state target cleavage rate
1,UCCUGGAUGUCCUAGCAUACUAUUUAGUUA,0.0115 ± 0.0063
2,UCCUGGAACAGCUAGCAUAGUAUUUUGUUA,0.154 ± 0.029
3,UCCUGGAACAGCUUGCAUAUGUAUUUAGUUA,0.00424 ± 0.0037
4,UCCUGGAACAGCUACGAUAGUAUUUAGUAA,0.142 ± 0.02
5,UCCUGGAUCAGCUUCCAUUGUAUUUAGUUA,0.0508 ± 0.0093
6,UCCUGGAUCAGCUUGCAUUGUAUUUAGUAA,0.144 ± 0.014
7,UCCUCCUACAGCUUCCAUAGUAUUUUGUUA,0.0182 ± 0.0077
8,UCCUGGAACAGCUUGCAUAGAUUUUAGUAA,0.0259 ± 0.0091
9,UCCUGGAACAGCUUGCAUAGUAUAAUGUAA,0.014 ± 0.0065
10,UCCUGCUACAGCUUGCAUUCUAUUUUCAAA,0.0184 ± 0.0078
11,UCCUGGAUCUCCUUGCAUAGUAUUUUCAAA,0.0367 ± 0.0088
12,UCCUGGAACACGUUGCAUAGUAUUUAGAAA,0.187 ± 0.034
13,UCCUGGAACAGCUUGCAAAGUAUUUACUUA,0.122 ± 0.027
14,UCCUGGAUCACCUUGCAUAGUAUUUAGAAA,0.22 ± 0.051
15,UCCUCCUACAGCUUGCUAAGUAUUUUCAAA,0.0625 ± 0.017
16,UCCUCCUACAGCUACCAUAGUAUUUAGAAA,0.0576 ± 0.019
17,UCCUGGAACAGCUUGCAUAGUAUAUACUUA,0.0233 ± 0.01
18,UCCUGGAUGUGCUUGCAUAGUAUUUGUUA,0.0295 ± 0.011

row,Sequence,pre-steady-state target cleavage rate
1,UCCUGCUACAGCUUCCAUAGUAUUUUGUUA,0.00554 ± 0.0042
2,UCCUGGAUGUCGAACGUAACUAUAUAGUUA,< 0.0001
3,UCCUGGUACAGCUUGCAAUGUAUUUACAAA,0.00784 ± 0.0049
4,UCCUGGAACAGCUUGCAAAGUAUUUUCAAA,0.0111 ± 0.0049
5,UCCUGGAUGUCCUUGCAUAGUAUAAUGUUA,0.0286 ± 0.011
6,UCCUGGAUCAGCUACCAUAGUAUUUAGAAA,0.024 ± 0.0091
7,UCCUGGUACAGCUUGCAAAGUAUUUACAAA,0.0115 ± 0.0055
8,UCCUGGAUCAGCUUGCAUAGUAUUAUCUUA,0.0326 ± 0.0079
9,UCCUGGAUCACGAUGCAUAGUAUUUACAAA,0.0606 ± 0.015
10,UCCUGCUACACGAUGCAUAGUAUUUACAAA,0.0504 ± 0.02
11,UCCUGGAUGUGCAACCAUAGUAUUUAGUUA,0.0128 ± 0.0042
12,UCCUGGAACAGCUUGCAUACUAUAUAGUUA,0.0332 ± 0.0099
13,UCCUGGUACACCUUGGAUAGUAUUUAGUUA,0.223 ± 0.069
14,UCCUCCUACAGCUUGCAAUGUAUUUACAAA,0.0431 ± 0.011
15,UCCUGGAUGUCCUAGCAAAGUAUUUAGUUA,0.00585 ± 0.0032
16,UCCUGGAUGAGCUUGCAUAGUAUUAACAAA,0.00849 ± 0.0045
17,UCCUGGAUCAGCUUGCAUAGAAUUUAGUAA,0.0373 ± 0.011

# Same assay, conditions: auxiliary factor: none (no GTSF1)
row,Sequence,pre-steady-state target cleavage rate
1,UCCUGGAUGUCCUUGCAAAGAAUUUAGUUA,0.00283 ± 0.0026
2,UCCUGGAUGUCGAACCAUGAGUAUUUAGUUA,< 0.0001
3,UCCUGGAUGUCGAACGAUAGUAUUUAUGUUA,< 0.0001
4,UCCUGGAUGUCGAUCCUUAGUAUUUAGUUA,< 0.0001
5,UCCUGGUACAGCUUGCAUACAUUUUAGUUA,0.00408 ± 0.0037
